TDP1 cell CPT: DT40-hTDP1 cell growth loss with CPT. chicken DT40 Tdp1-/-;hTDP1 cells + 20 nM CPT, ATP luminescence, 48 h. AID 686979. actives 12% (n = 420,000). Potency, µM (highest dose often 46.2 µM), inactives show top-dose activity change, negative = growth inhibition, hits mostly inhibitors; also: potency is read from the fitted curve at half-maximal effect; nearly all actives have a fitted effect of over 55% in size
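Cell growth measured by CellTiter-Glo luminescence after a minimum 48 h, 37 C compound exposure with 20 nM CPT in Tdp1-knockout DT40 cells stably expressing hTDP1, seeded 400/well; qHTS titration format.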
HT1080 IDH1KD tx: toxicity to HT-1080 IDH1 knockdown cells (counter line) | HT-1080 IDH1 knockdown viability, ATP luminescence, 48 h | Potency, µM (doses to about 46.1 µM), inactives show at the highest dose activity, negative = toxicity, most hits filed as cytotoxic | actives 2% (n = 360,000) | AID 686971;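 also: potency is read from the fitted curve at half-maximal effect; 0% = DMSO wells and -100% = cell-free medium wells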
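Viability of IDH1-knockdown HT-1080 fibrosarcoma cells was assessed by CellTiter-Glo after 48 h at 37 °C with titrated compound; concentration-effect curves were classified by fit quality and response size.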
HT1080NT lethal: kills 2HG-producing HT-1080-NT fibrosarcoma cells; HT-1080-NT fibrosarcoma viability, CellTiter-Glo ATP luminescence, 48 h; AID 686970; Potency, µM (top dose mostly 46.1 µM), without a hit: at the highest dose activity, negative = less viability, hits mostly cytotoxic; actives 1.6% (n = 360,000);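 also: NT is the 2HG producing partner of a matched IDH1 knockdown line; potency is read from the fitted curve at half-maximal effect; 0% = DMSO-treated cells and -100% = media-only wells without cells; nearly all actives have a fitted effect of over 55% in size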
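Viability by CellTiter-Glo luminescence after 48 h compound exposure at 37C of HT-1080-NT cells (750/well, RPMI, 5% FBS). % activity scaled between DMSO wells and medium-only wells, then curve-fitted and categorized by curve class.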
IL-1B inflam inh: blocks inflammasome-driven IL-1 beta release; THP-1 LPS/ATP IL-1B secretion, AlphaLISA, 16 h; active compounds read low; actives 4.7% (n = 360,000); activity change, % at 57.5 µM; in the data active = activity change below about -50%; inconclusive = mostly about -30% to -49%
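THP-1 cells pretreated 1 hr with compounds (up to 57.5 uM final), then stimulated with LPS (250 ng/mL final) plus ATP (1.25 mM final); secreted IL-1B measured by AlphaLISA after 16 hr, decreased signal indicating inhibition.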
TDP1 cell noCPT: qHTS for Inhibitors of human tyrosyl-DNA phosphodiesterase 1 (TDP1): qHTS in cells in absence of CPT. Potency, µM (titrated, usually from 46.2 µM), without a hit: top-dose activity change, negative = growth inhibition, most hits filed as inhibitors. DT40 Tdp1-/- hTDP1 cells, no CPT, ATP luminescence, 48 h. AID 686978, 2013. actives 15% (n = 420,000); also: potency is read from the fitted curve at half-maximal effect; nearly all actives have a fitted effect of over 55% in size
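Chicken DT40 Tdp1-/- cells stably complemented with human TDP1 were seeded at 400 cells/well with DMSO in place of 20 nM camptothecin. After compound pinning, cells grew at least 48 hr at 37 °C; viability read by CellTiter-Glo luminescence.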
ALOX12 inh: ALOX12 (human) lipoxygenase inhibition; P18054; purified 12hLO, xylenol orange hydroperoxide absorbance; Potency, µM (top dose mostly 108 µM), without a hit: at the highest dose activity change, negative = inhibition, most hits filed as inhibitors; actives 1.1% (n = 580,000); AID 1671190; also: potency is read from the fitted curve at half-maximal effect
Target sequence (P18054 whole entry, looked up): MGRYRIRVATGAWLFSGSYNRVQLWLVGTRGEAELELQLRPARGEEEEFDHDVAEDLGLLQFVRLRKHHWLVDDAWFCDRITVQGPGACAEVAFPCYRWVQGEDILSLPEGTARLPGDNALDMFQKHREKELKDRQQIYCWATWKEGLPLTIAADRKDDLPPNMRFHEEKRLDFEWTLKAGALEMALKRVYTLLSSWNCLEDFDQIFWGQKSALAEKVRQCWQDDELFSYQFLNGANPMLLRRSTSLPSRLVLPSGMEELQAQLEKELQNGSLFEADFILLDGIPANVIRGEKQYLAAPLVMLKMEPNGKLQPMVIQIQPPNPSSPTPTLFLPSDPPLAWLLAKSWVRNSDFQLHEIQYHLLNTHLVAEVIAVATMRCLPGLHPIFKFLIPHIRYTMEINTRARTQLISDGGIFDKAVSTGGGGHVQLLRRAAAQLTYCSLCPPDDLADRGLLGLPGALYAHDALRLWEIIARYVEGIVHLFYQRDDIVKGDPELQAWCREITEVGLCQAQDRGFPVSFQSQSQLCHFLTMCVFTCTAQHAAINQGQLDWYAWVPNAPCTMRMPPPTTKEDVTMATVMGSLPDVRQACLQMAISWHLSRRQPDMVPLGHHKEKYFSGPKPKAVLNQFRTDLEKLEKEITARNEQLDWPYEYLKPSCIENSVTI
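Hydroperoxide product was detected by ferrous iron/xylenol orange as the 573 to 405 nm absorbance ratio. Arachidonic acid at 40 uM (final) was turned over for 30 min at room temperature by 150 nM human 12hLO, pH 7.0 Hepes buffer, after 15 min compound preincubation.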
Starred values were filed as active, the others as inactive; ? = inconclusive; / = no result given. Shown is part of a subset that was picked to be rich in hits. Unless noted, calls follow the shape of the dose curve; as a rule, active = well fitted curve in the direction sought with a large enough effect; inconclusive = small, poorly fitted or top-dose-only effect, or another doubt; inactive = no such curve, though single readings can be large; an effect the other way counts as inactive or inconclusive. Unless noted, % is scaled to controls: 0 for no effect and ±100 for the full control effect.

SMILES	TDP1 cell CPT	HT1080 IDH1KD tx	HT1080NT lethal	IL-1B inflam inh	TDP1 cell noCPT	ALOX12 inh
COc1cccc(-c2nc(N3CCN(Cc4ccccc4)CC3)c3ccccc3n2)c1O	?	-3%	0%	34	16µM*	5%
COc1ccc(CCCc2nnc(SCC(=O)Nc3cc(F)ccc3C)o2)cc1	?	/	/	/	12µM*	-12%
C[n+]1ccc(/C=C/c2cccs2)cc1	-19%	?	-20%	14	-14%	-18%
O=C(NCc1cccnc1)[C@@H]1C[C@@H](O)CN1C1CCN(C(=O)c2cc3ccccc3[nH]2)CC1	/	/	/	/	/	-10%
CN(C)CCN(Cc1cc2cc3c(cc2[nH]c1=O)OCO3)C(=S)NCc1ccco1	-26%	8%	6%	0	-23%	?
Cc1cc(O)c(NC(=S)NC(=O)c2ccc(-c3ccc(Cl)cc3)o2)cc1C	?	?	?	-20	21µM*	?
CCC(C)C(=O)Nc1nc(C)c(-c2csc(Nc3cc(OC)ccc3OC)n2)s1 (stereo unspecified)	16µM*	-13%	-1%	-16	15µM*	?
O=C1NCCN2CC3(CCN(C(=O)COc4ccc(F)cc4)CC3)CC12 (stereo unspecified)	/	/	/	/	/	77%
COc1ccc(CCNC(=O)C(=O)NCC2OCCN2S(=O)(=O)c2ccc(Br)cc2)cc1OC (stereo unspecified)	3%	-4%	0%	0	7%	18%
CS(=O)(=O)N(CCCC(=O)Nc1ccccc1C(=O)NCC1CCCO1)c1ccccc1 (stereo unspecified)	/	/	/	/	/	20%
COc1cccc(S(=O)(=O)NCC(=O)Nc2ccc(C(C)(C)C)cc2)c1	?	-9%	2%	-60*	?	-3%
O=C(Cc1c(F)cccc1Cl)NC1CCN(c2cc(-c3ccccc3)[nH]n2)CC1	/	/	/	/	/	-7%
Cc1ccc(S(=O)(=O)c2ccc(Cl)cc2)cc1S(=O)(=O)N1CCN(C)CC1	14µM*	-19%	-3%	3	?	10%
COC(=O)C1=C(C)N(Cc2ccccc2C(F)(F)F)C(=NCc2ccccc2C(F)(F)F)NC1c1cccc(F)c1 (stereo unspecified)	/	/	/	/	/	-6%
O=C(Nc1ccccc1C(=O)NC(Cc1ccccc1)C(=O)NC1CCCCCC1)c1ccccc1 (stereo unspecified)	?	-3%	-6%	-15	23µM*	90%
c1ccc(CN2CCC(Nc3ncnc4sccc34)CC2)cc1	10%	?	3%	0	2%	-13%
COc1ccc(CCNC(=O)CCc2c(C)nc3cc(-c4ccccc4)nn3c2C)cc1OC	16µM*	/	/	/	26µM*	-19%
O=C(/C=C/c1ccccc1O)c1ccc(Br)cc1	/	/	/	/	/	-70%
O=C(N1CCN(c2ccccc2)CC1)C12CC3CC(CC(C3)C1)C2	-18%	-4%	-2%	6	?	3%
O=C(Cc1cccc(F)c1)N1CCC(Cc2nc(C3CCOCC3)no2)CC1	/	/	/	/	/	-7%
COc1ccc(NC(=O)C2Cc3c(-c4ccc(NC(C)=O)cc4)ccnc3O2)cc1 (stereo unspecified)	?	-22%	-13%	-25	16µM*	15%
O=C(Cn1c(=O)oc2cc(S(=O)(=O)NCc3ccccc3)ccc21)NCc1ccc(Cl)cc1	13µM*	/	/	/	?	?
CC(CCc1ccco1)NC(=O)C1CCN(c2ccc(C(F)(F)F)cn2)CC1 (stereo unspecified)	/	/	/	/	/	-1%
COCC(=O)N1CCc2oc(C)c(C(=O)N(C)C)c2C1	/	/	/	/	/	24%
CCOC(=O)c1cnc(-c2ccccc2)nc1Oc1ccc(Cl)c(Cl)c1	-4%	9%	8%	14	-4%	18%
